Source: PubChem BioAssay
KKLEB cytotox: cytotoxicity in KKLEB CF airway cells, primary screen, cytotoxicity control for CF NF-kB inhibitor project, cell-based, uHTS, fluorescence assay plates; activity change (cytotoxicity), % at 5 µM; actives 0.36% (n = 360,000); KKLEB CF airway cells viability, ATPlite luminescence, overnight; active compounds read low; cells stimulated with P. aeruginosa culture filtrate;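 active = corrected activity change at or below -50% at 5 µM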
TWEAK-Fn14 inh: inhibitors of TWEAK-Fn14 signaling, primary screen, luciferase reporter cells, uHTS; actives 2% (n = 360,000); TWEAK-stimulated Fn14 reporter cells, luciferase luminescence, 8 h; inhibition, % at 10 µM; in the data active = inhibition above about 50%
HIF-2a block: HIF-2a reporter inhibitors, primary screen, luminescence, 786-0 RCC cells. 786-0 RCC cells HIF-2a reporter, luciferase luminescence, overnight. inhibition, % at 18.8 µM. actives 0.72% (n = 360,000). AID 624352, 2012;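 active = inhibition of the luminescence signal of 40% or more relative to plate controls, in a single-dose primary screen at 18.75 µM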
CF NFkB block: inhibitors of PAF-induced NF-kB signaling, primary screen, cell-based, GFP fluorescence, uHTS; KKLEB NF-kB-GFP reporter, GFP fluorescence overnight; inhibition, % at 5 µM; actives 0.86% (n = 360,000); AID 588850, 2011;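 active = at least 50% inhibition at 5 µM, scaled per plate between neutral and stimulator controls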;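 note: PAF is a Pseudomonas aeruginosa culture filtrate used as stimulus; plate controls were PAF-stimulated DMSO wells for no effect and unstimulated DMSO wells for full effect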
TROY NFkB inh: inhibitors of TROY-driven NF-kB signaling, primary screen, Q293 LMP1-TROYcd cells, NF-kB luciferase, uHTS; Q293 LMP1-TROYcd NF-kB luciferase reporter, 4 h; inhibition, % at 10 µM; actives 0.98% (n = 360,000); AID 1347056, 2019;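 active = compounds whose plate-normalised and pattern-corrected inhibition of the luciferase reporter signal at the single screening dose is 50% or more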
Peg3 promoter: Peg3 promoter-driven luciferase inhibitors, primary screen, cell-based, HeLa, luciferase luminescence; inhibition, % at 20 µM; AID 588405, 2011; HeLa PEG-Prom luciferase reporter, overnight; actives 1.7% (n = 360,000);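 active = inhibition of at least 50% at 20 µM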
The depositor's hits bear a star; · = not tested or not shown. The list is not random: actives were taken first. Their share in the collection is about 4%.

SMILES	KKLEB cytotox	TWEAK-Fn14 inh	HIF-2a block	CF NFkB block	TROY NFkB inh	Peg3 promoter
CN(CC(=O)NCC(=O)Nc1ccc(F)c(F)c1F)C1CCS(=O)(=O)C1 (centres undefined)	3	10	9	2	-4	7
COc1ccc(OC)c(NC(=O)Nc2ccc(O)c3ccccc23)c1	4	90*	10	-4	45	28
Cc1cc(OC(C)C(=O)N2CCN(c3ccc(F)cc3)CC2)c2c(C)cc(=O)oc2c1 (centres undefined)	-7	-2	12	-11	-10	31
N#CCC(=O)Nc1ccc(C(=O)OCC(=O)N2CCN(C(=O)c3ccco3)CC2)cc1	-7	22	5	-11	4	-5
COc1cccc(NC(=O)CN(C)C(=O)Cc2c(C)nc3ccccc3c2C)c1	-10	10	10	-13	8	11
CCCSc1cc(NCCOC(=O)CCC)c([N+](=O)[O-])c2nonc12	-2	21	14	-6	19	56*
Cc1cccc(C)c1NC(=O)C(c1ccc(C(F)(F)F)cc1)n1c(=O)c(-c2cc3ccccc3[nH]2)nc2ccccc21 (centres undefined)	·	·	-10	·	·	·
COc1cccc2c1C(=O)c1c(O)c3c(c(O)c1C2=O)CC(O)(C(=O)CO)CC3OC1CC(N(C)C)C(O)C(C)O1 (centres undefined)	-37	97*	38	76*	57*	93*
CCc1nc2ccc(C(=O)Nc3cc(-c4ccccc4)ccc3OC)cn2c1N(C)Cc1nccs1	-35	42	-10	45	8	67*
COc1cc(CNCCc2ccccc2)cc(Cl)c1OCc1ccccc1	-9	-18	16	14	7	90*
O=C(Cn1c2ccccc2c(=O)c2ccccc21)N/N=C/c1ccc(N2CCCC2)c([N+](=O)[O-])c1	-1	65*	1	-9	35	91*
COc1ccc(-c2cn[nH]c2-c2ccc(OCC(=O)NN)cc2O)cc1	-8	54*	18	29	42	8
CC(OC(=O)C1CCN(c2ccc(C(F)(F)F)cn2)CC1)C(=O)c1ccccc1 (centres undefined)	-1	3	-8	-19	-9	2
COc1ccc(-c2csc(NC(=S)NC(=O)/C=C/c3ccc(C(C)C)cc3)n2)cc1OC	9	66*	-17	14	70*	-5
COc1ccc(S(=O)(=O)N2CCCOC2CNC(=O)C(=O)NCc2cccnc2)cc1 (centres undefined)	4	5	7	9	-2	2
Cc1cc(/C=C2\SC(=S)N(C)C2=O)c(C)n1-c1ccc(O)cc1	-4	104*	45*	-8	82*	62*
COc1cccc(NC(=O)c2cccc(N3C(=O)C4C5C=CC(C5)C4C3=O)c2)c1 (centres undefined)	-3	-2	-25	13	3	10
COc1ccc(C(=O)NCc2ccccc2CN2CCCC2)cc1S(=O)(=O)N1CCOCC1	-15	-4	8	11	2	-1
CC1(C(=O)NS(=O)(=O)c2cccs2)CCN1C(=O)CC1CCCCC1 (centres undefined)	-7	7	12	-20	5	10
COc1ccc(-c2cn3cc(C)ccc3n2)cc1F	-27	76*	-16	-11	61*	-2
Oc1ccc(N=Nc2n[nH]c(-c3ccc(Cl)cc3)n2)cc1	21	-9	-135	-21	-20	78*
O=C(NCCc1ccccn1)c1cncc(Br)c1	4	19	-36	9	5	-23
Cc1cn([C@H]2C[C@H](O)[C@@H](CNC(=O)[C@H](N)Cc3cn(COCc4ccccc4)cn3)O2)c(=O)[nH]c1=O	7	51*	-1	-14	-18	14
CC(C)N1CCN(C(=O)c2ccc(OC3CCN(CCc4ccccc4)CC3)cc2)CC1	10	-18	-17	-21	2	-11
CC(=O)SC1CC(=O)C=C2CCC3C4CCC(=O)OC4(C)CCC3C21C (centres undefined)	9	-9	10	7	0	13
SMILES	KKLEB cytotox	TWEAK-Fn14 inh	HIF-2a block	CF NFkB block	TROY NFkB inh	Peg3 promoter
O=C1c2ccccc2NC(c2ccc3c(c2)OCCO3)N1c1ccc2c(c1)OCCO2 (centres undefined)	-1	59*	-30	-11	59*	38
CCN1CCN(C(=O)c2ccc3c(c2)S(=O)(=O)c2ccccc2C3=O)CC1	-5	12	4	8	0	17
O=C(CSc1nc2ccccc2s1)NNC(=O)Nc1ccc(Cl)c(Cl)c1	1	0	-14	-4	0	0
Cc1noc(C)c1C(=O)OCC(=O)/C=C1/N(C)c2ccccc2C1(C)C	1	15	-21	12	10	-3
CC1CN(S(=O)(=O)c2cccc(C(=O)Nc3ccc(S(=O)(=O)NC4=NCCCCC4)cc3)c2)CC(C)O1 (centres undefined)	-8	-7	0	24	2	2
O=C(c1ccc2c(c1)OCCO2)C1CCN(S(=O)(=O)c2ccc(F)cc2)CC1	-2	-8	19	10	11	55*
CC(NC(=O)COC(=O)c1cccs1)c1ccccc1 (centres undefined)	-2	30	11	-20	12	-20
Cc1cc2oc(C(=O)Nc3ccc(S(=O)(=O)Nc4nccs4)cc3)cc(=O)c2cc1Cl	3	-6	-4	-20	7	5
O=C(O)/C=C/C(=O)N1CCN(c2ccccc2F)CC1	0	11	6	4	75*	-2
CC12CCC(=O)C=C1CCC1C2C(=O)CC2(C)C1CCC2(O)C(=O)CO (centres undefined)	-4	-13	13	11	2	5
Cc1ccc(C(=O)NNC(=O)CCCN2C(=O)/C(=C/c3ccccc3Cl)SC2=S)cc1	-10	48	87*	20	34	49
Cc1ccc(NC(=O)C2CCN(S(=O)(=O)c3ccc4c(c3)NC(=O)C(C)S4)CC2)cc1Cl (centres undefined)	-8	63*	10	46	47	22
CC[C@]12c3[nH]c4ccc(Cl)cc4c3CCN1C(=O)[C@@H](CC(=O)NCc1cccc(C(F)(F)F)c1)C[C@@H]2C(=O)N1CCN(C(=O)C2CC2)CC1	0	15	-3	-14	31	52*
COc1cc(C(=O)OCCc2cc3ccccc3c(=O)o2)cc(OC)c1OC	-30	13	-3	42	18	35
Cc1ccc(CNC(=O)C2CC3Cn4c(nc5cc6ccccc6cc54)C3N2C)o1 (centres undefined)	-5	-4	-19	-9	-10	-42
Cc1ccc(S(=O)(=O)NCc2ccc(C(=O)N3CCN(c4ccc([N+](=O)[O-])cc4)CC3)cc2)cc1	9	50*	20	-1	38	18
O=[N+]([O-])c1ccc(-c2cnc(SC(c3ccccc3)c3ccccc3)[nH]2)cc1	2	79*	9	-24	62*	53*
Nc1[nH]c(C(=O)c2ccccc2)c(-c2ccncc2)c1C(=O)NC1CC1	·	-6	-6	·	-17	·
CC1=CC(=O)C=C(C)C1=NOS(=O)(=O)c1ccccc1	-7	47	63*	21	42	82*
O=C(Nc1cccc(Cl)c1)Nc1cccc(Cl)c1	-14	-8	-128	20	-19	-49
